Source: the supplement of paper PMC10515830
Structures can show the parent of a compound that is named as a salt.

Key:
Conditions in all cases: 10 µM; exposure time 6 h
[1] = system: Danio rerio larvae (5 dpf); experiment: difference in excitability vs DMSO (percentage points); higher = more excitable than DMSO
In short: (§1)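 Wild-type 5 dpf zebrafish larvae in 96-well plates were given 100 µL egg water containing library compound at 10 µM final for 6 h. After 3 h of exposure, plates at 28.5 ℃ were photographed every 6 s during a 3-h programme of moving lines and 100 ms, 400Hz tones. Z-LaP Tracker (a DeepLabCut model) quantified each behaviour, averaged over 48 larvae per compound. Values are the compound mean minus the DMSO-vehicle control, in percentage points.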

[2] = system: Danio rerio larvae (5 dpf); experiment: difference in startle response vs DMSO (percentage points); higher = stronger startle than DMSO
In short: as §1

[3] = system: Danio rerio larvae (5 dpf); experiment: difference in activity during first hour vs DMSO (percentage points); higher = more activity than DMSO
In short: as §1

[4] = system: Danio rerio larvae (5 dpf); experiment: difference in habituation to acoustic stimuli vs DMSO (percentage points); higher = more habituation than DMSO
In short: as §1

[5] = system: Danio rerio larvae (5 dpf); experiment: difference in combined optomotor response to red, green and blue moving lines vs DMSO (percentage points); higher = stronger optomotor response than DMSO
In short: as §1

Structure (SMILES) | difference in excitability [1] | difference in startle response [2] | difference in activity during first hour [3] | difference in habituation to acoustic stimuli [4] | difference [5]
N#Cc1ccc(Oc2ccc3c(c2)COB3O)cc1 | -2.19 | -0.784 | -16.9 | -15.1 | -18.2
CCOC(=O)C1=C(COCCN)NC(C)=C(C(=O)OC)C1c1ccccc1Cl (stereo not given) [Amlodipine] | 4.37 | -5.58 | 1.69 | 0.668 | 7.23
O=C(NCC1CCCCN1)c1cc(OCC(F)(F)F)ccc1OCC(F)(F)F (stereo not given) [Flecainide (acetate)] | 6.44 | -12.4 | -19.1 | -11 | -18.8
Nc1ccc(C(=O)NCC(=O)O)cc1 [4-Aminohippuric Acid] | 3.62 | 5.22 | 3.44 | -0.693 | 7.16
CC(C)c1c(C(=O)Nc2ccccc2)c(-c2ccccc2)c(-c2ccc(F)cc2)n1CC[C@@H](O)C[C@@H](O)CC(=O)O [Atorvastatin (calcium salt hydrate)] | 2 | -0.915 | -6.37 | -0.794 | -0.114
CCOCCn1c(N2CCCN(C)CC2)nc2ccccc21 [Emedastine (fumarate)] | 5.25 | 8.02 | 5.05 | 0.658 | -3.97
CNC(=O)c1cc(Oc2ccc(NC(=O)Nc3ccc(Cl)c(C(F)(F)F)c3)cc2)ccn1 [Sorafenib] | 19.5 | -6.25 | -3.15 | -3.01 | -2.71
CC(C(=O)O)c1cccc(Oc2ccccc2)c1 (stereo not given) [Fenoprofen (calcium salt hydrate)] | 5.22 | 0.479 | -0.54 | -2.86 | -2.31
Nc1nc(=O)n([C@@H]2CS[C@H](CO)O2)cc1F [Emtricitabine] | 1.12 | -4.62 | 11.4 | 4.83 | 7.06
Cc1cnc(NC(=O)C2=C(O)c3ccccc3S(=O)(=O)N2C)s1 [Meloxicam] | 5.53 | 6.51 | -3.33 | 3.11 | 4.63
NC[C@@H]1O[C@@H](O[C@H]2[C@H](O)[C@@H](O[C@H]3O[C@H](CO)[C@@H](O)[C@H](N)[C@H]3O)[C@H](N)C[C@@H]2N)[C@@H](O)[C@H](O)[C@H]1O [Kanamycin A (sulfate)] | 8.55 | -4.02 | 4.22 | 3.45 | 4.39
CN[C@H](CC(C)C)C(=O)N[C@H]1C(=O)N[C@@H](CC(N)=O)C(=O)N[C@H]2C(=O)N[C@H]3C(=O)N[C@H](C(=O)N[C@H](C(=O)O)c4cc(O)cc(O)c4-c4cc3ccc4O)[C@H](O)c3ccc(c(Cl)c3)Oc3cc2cc(c3O[C@@H]2O[C@H](CO)[C@@H](O)[C@H](O)[C@H]2O[C@H]2C[C@](C)(N)[C@H](O)[C@H](C)O2)Oc2ccc(cc2Cl)[C@H]1O [Vancomycin (hydrochloride)] | -0.532 | -0.846 | 1.02 | -1.36 | 9.98
CCc1cc(C(N)=S)ccn1 [Ethionamide] | -2.77 | -1 | -3.96 | 0.506 | 2.57
CC(C)(S)[C@@H](N)C(=O)O [Penicillamine] | 1.99 | 3.43 | -11.2 | 6.31 | 4.5
COc1c(C)c2c(c(O)c1C/C=C(\C)CCC(=O)O)C(=O)OC2 [Mycophenolic Acid] | 2.6 | 4.16 | -1.66 | -0.729 | 8.73
CC(C)C(=O)Oc1ccc(CO)cc1[C@H](CCN(C(C)C)C(C)C)c1ccccc1 [Fesoterodine (fumarate)] | 4.21 | -11.4 | 2.92 | -7.33 | -6.79
COc1cc([C@@H]2c3cc4c(cc3[C@@H](O[C@@H]3O[C@@H]5CO[C@@H](c6cccs6)O[C@H]5[C@H](O)[C@H]3O)[C@H]3COC(=O)[C@H]23)OCO4)cc(OC)c1O [Teniposide] | -5.17 | -1.26 | -12 | 3.62 | -8.33
NC(=O)N[C@@H](CCC(=O)O)C(=O)O [N-Carbamyl-L-Glutamic Acid] | 5.63 | -0.75 | 17.4 | 3.65 | 8.31
CO[C@@H]1[C@H](N(C)C(=O)c2ccccc2)C[C@H]2O[C@]1(C)n1c3ccccc3c3c4c(c5c6ccccc6n2c5c31)C(=O)NC4 | -5.3 | -4.96 | 4.11 | 8.1 | 0.314
C#CCC(Cc1cnc2nc(N)nc(N)c2n1)c1ccc(C(=O)N[C@@H](CCC(=O)O)C(=O)O)cc1 (stereo not given in full) [Pralatrexate] | 7.8 | 7.47 | 0.4 | 4.28 | 4.2
NC(=O)C(c1ccccc1)(c1ccccc1)[C@@H]1CCN(CCc2ccc3c(c2)CCO3)C1 [Darifenacin (hydrobromide)] | 15.5 | -9.95 | -4.6 | -3.27 | -6.74
CCCCNc1cc(C(=O)O)cc(S(N)(=O)=O)c1Oc1ccccc1 [Bumetanide] | 5.57 | -2.75 | 5.52 | -3.24 | 3.54
O=C1CCCC(=O)C1C(=O)c1ccc(C(F)(F)F)cc1[N+](=O)[O-] [Nitisinone] | -4.15 | -6.23 | 19.7 | -0.151 | 0.618
